# Out of some 39,000 compounds screened, about 3,300 (8.5%) were called active. This excerpt belongs to a sample that is enriched for actives.
# Tested on: HepG2
# Experiment: cytotoxicity call (relative viability < 0.9)
# Details: 10 µM
row,SMILES,cytotoxicity call
1,C[C@@H]1CN([C@H](C)CO)C(=O)c2cc(NC(=O)c3ccncc3)ccc2O[C@@H](C)CCCCO[C@H]1CN(C)S(=O)(=O)c1ccc(Cl)cc1,active
2,CCS(=O)(=O)CCn1c([N+](=O)[O-])cnc1C [listing 1 of 2 here],active
3,COC(=O)c1cc(-c2ccccc2)c(=O)n2c1N(C)[C@@]1(COCc3ccc(OC)cc3)Oc3ccccc3[C@@H]2[C@H]1CO[Si](C)(C)C(C)(C)C,inactive
4,Cc1noc(C)c1NC(=O)Nc1cccc2c1O[C@@H](CN(C)Cc1ccc(-c3ccccc3)cc1)[C@@H](C)CN([C@H](C)CO)C2=O,inactive
5,C[C@@H]1CN([C@@H](C)CO)C(=O)Cc2cc(NC(=O)Cc3ccccc3)ccc2O[C@@H]1CN(C)S(=O)(=O)c1ccc(F)cc1,inactive
6,Cc1ccc(S(=O)(=O)Nc2ccc3c(c2)C(=O)N([C@@H](C)CO)C[C@H](C)[C@@H](CN(C)Cc2ccc(-c4ccccc4)cc2)O3)cc1,inactive
7,C[C@@H]1CN([C@H](C)CO)S(=O)(=O)c2ccc(C#Cc3ccccc3F)cc2O[C@@H]1CN(C)CC1CCOCC1,inactive
8,C[C@H]1CN([C@@H](C)CO)C(=O)c2cc(C#Cc3ccncc3)cnc2O[C@@H]1CN(C)S(=O)(=O)c1ccccc1F,active
9,C[C@@H]1CN([C@@H](C)CO)C(=O)c2cc(-c3ccc(C(=O)N(C)C)cc3)cnc2O[C@@H]1CN(C)C(=O)CN(C)C,inactive
10,CC(C)OC(=O)OCOP(=O)(CO[C@H](C)Cn1cnc2c(N)ncnc21)OCOC(=O)OC(C)C,inactive
11,COc1cccc(-c2cn(CC[C@@H]3CC[C@@H](NS(=O)(=O)c4ccccc4Cl)[C@H](CO)O3)nn2)c1,inactive
12,C[C@@H]1CCCCO[C@H](CN(C)Cc2ccc3c(c2)OCO3)[C@H](C)CN([C@@H](C)CO)C(=O)c2cc(NC(=O)NC3CCCCC3)ccc2O1,active
13,C[C@H]1CN([C@@H](C)CO)C(=O)c2ccccc2-c2ccccc2CO[C@H]1CN(C)C(=O)c1cc(Cl)cc(Cl)c1,inactive
14,C[C@@H]1CN([C@@H](C)CO)C(=O)c2cc(NC(=O)CCCCCC(=O)Nc3ccccc3N)ccc2O[C@H]1CN(C)S(=O)(=O)c1cn(C)cn1,inactive
15,O=C(O)c1csc2c1CCCCC2,inactive
16,COCC(=O)Nc1ccc2c(c1)C(=O)N(C)C[C@H](OC)[C@H](C)CN(Cc1cccc(F)c1)[C@H](C)CO2,inactive
17,C[C@H]1CN([C@@H](C)CO)C(=O)c2cc(NS(=O)(=O)c3ccc(Cl)cc3)ccc2O[C@H]1CN(C)Cc1ccc(Cl)c(Cl)c1,active
18,C[C@@H]1CN([C@@H](C)CO)C(=O)c2cc(C#CCc3ccccc3)cnc2O[C@@H]1CN(C)CC1CCOCC1,inactive
19,COc1cc2nccc(Oc3ccc(NC(=O)C4(C(=O)Nc5ccc(F)cc5)CC4)cc3)c2cc1OC,inactive
20,C[C@H](CO)N1C[C@H](C)[C@H](CN(C)S(=O)(=O)c2cccs2)Oc2c(NC(=O)c3ccncc3)cccc2C1=O,inactive
21,C[C@@H]1CCCCO[C@@H](CN(C)S(=O)(=O)c2cccs2)[C@@H](C)CN([C@H](C)CO)C(=O)c2cc(NC(=O)c3ccccc3)ccc2O1,inactive

row,SMILES,cytotoxicity call
1,Cc1noc(C)c1NC(=O)N(C)C[C@H]1Oc2ccc(NC(=O)c3ccncc3)cc2CC(=O)N([C@H](C)CO)C[C@H]1C,inactive
2,C[C@@H]1CN([C@H](C)CO)C(=O)c2cccc(NS(=O)(=O)c3ccc(Cl)cc3)c2O[C@H]1CN(C)C(=O)Nc1ccc(C(F)(F)F)cc1,inactive
3,CO[C@@H]1[C@H](N(C)C(=O)c2ccccc2)C[C@H]2O[C@]1(C)n1c3ccccc3c3c4c(c5c6ccccc6n2c5c31)C(=O)NC4,active
4,COC(=O)[C@@H](Cc1ccc(-n2cc(COc3ccccc3/C=C(C)/C=C/C(=O)NO)nn2)cc1)N1CC(/C=C/C2CC2)=C[C@H]1[C@H](O)Cc1ccccc1,inactive
5,O=C(Cn1ccc([N+](=O)[O-])n1)N1CCOCC1,inactive
6,COCC(=O)Nc1ccc2c(c1)OC[C@@H](C)N(C(=O)CN1CCOCC1)C[C@@H](C)[C@H](OC)CN(C)C2=O,inactive
7,O=C(C1CCC1)N1CCOCC1,inactive
8,O=C(C[C@@H]1C[C@@H]2c3cc(NC(=O)C4CCOCC4)ccc3O[C@@H]2[C@H](CO)O1)NCc1cc(F)ccc1F,inactive
9,C[C@@H]1CN([C@@H](C)CO)C(=O)c2cc(NC(=O)Nc3ccc(C(F)(F)F)cc3)ccc2O[C@@H]1CN(C)Cc1ccncc1,inactive
10,C[C@H]1CCCCO[C@H](CN(C)C(=O)Nc2ccc(F)cc2)[C@@H](C)CN([C@@H](C)CO)C(=O)c2cc(NS(=O)(=O)c3cccs3)ccc2O1,inactive
11,Cc1ccc(S(=O)(=O)N(C)C[C@H]2OCCCC[C@@H](C)Oc3ccc(NC(=O)Nc4ccc5c(c4)OCO5)cc3C(=O)N([C@H](C)CO)C[C@@H]2C)cc1,inactive
12,C[C@H]1CN([C@@H](C)CO)C(=O)Cc2cc(NC(=O)Nc3ccc(F)cc3)ccc2O[C@@H]1CN(C)Cc1ccc(Oc2ccccc2)cc1,active
13,Cc1noc(C)c1NC(=O)Nc1ccc2c(c1)C(=O)N([C@@H](C)CO)C[C@H](C)[C@@H](CN(C)Cc1ccc(Cl)c(Cl)c1)OCCCC[C@H](C)O2,inactive
14,CCS(=O)(=O)CCn1c([N+](=O)[O-])cnc1C [listing 2 of 2 here],inactive
15,COc1ccc(S(=O)(=O)N(C)C[C@@H]2Oc3c(NC(=O)Nc4cccc5ccccc45)cccc3C(=O)N([C@@H](C)CO)C[C@@H]2C)cc1,inactive
16,Cc1ccc(S(=O)(=O)Nc2ccc3c(c2)C(=O)N([C@@H](C)CO)C[C@@H](C)[C@@H](CN(C)Cc2ccc(C(F)(F)F)cc2)O3)cc1,inactive
17,C[C@@H]1CCCCO[C@@H](CN(C)C(=O)c2ccncc2)[C@H](C)CN([C@@H](C)CO)C(=O)c2cc(NC(=O)C3CCCCC3)ccc2O1,inactive
18,CCCNC(=O)Nc1ccc2c(c1)C(=O)N(C)C[C@@H](OC)[C@@H](C)CN(Cc1ccc(-c3ccccn3)cc1)[C@@H](C)CO2,inactive
19,C[C@H]1CCCCO[C@H](CN(C)Cc2ccc(C(F)(F)F)cc2)[C@@H](C)CN([C@@H](C)CO)C(=O)c2cc(NC(=O)Nc3ccccc3)ccc2O1,active
20,Cc1ccc(S(=O)(=O)N(C)C[C@H]2Oc3ccc(NC(=O)CCN4CCOCC4)cc3C(=O)N([C@@H](C)CO)C[C@H]2C)cc1,inactive
21,Nc1nc(N)c2nc(CNc3ccc(C(=O)NC(CCC(=O)O)C(=O)O)cc3)cnc2n1 (configuration not stated),active

# From the antibiotic and cytotoxicity screens of Wong et al. (2023)
